In the supplement of paper PMC9262897, “Low-cost anti-mycobacterial drug discovery using engineered E. coli” (Nature Communications, 2022) one finds growth data, which are given here for 4 compounds.

Molecules are shown by their SMILES. ± gives the standard deviation of the averaged measurements.

Assay in all cases: growth (OD600 after 10 h); higher = more growth (less inhibition)
Experiment [1] concerns E. coli TESEC Alr+ wild-type control. The note with it: compound 0.1 mM; raw OD600 reference: median of DMSO wells 0.241, cell-free background 0.041. As for the experimental part:
(§1)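 TESEC Mtb Alr E. coli, or the Alr+ wild-type control, in 384-well plates with Prestwick library compounds at 0.1 mM and 1% DMSO, across arabinose induction levels of 1E3 to 1E7 nM. Growth is read as OD600 after 10 h at 37 °C in triplicate biological replicates.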

The test system of experiment [2] is E. coli TESEC Mtb Alr. The note with it: compound 0.1 mM. As for the experimental part: as §1
The test system of experiment [3] is E. coli TESEC Mtb Asd. As to conditions: compound 0.1 mM. The procedure:
(§2)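 TESEC E. coli strains in which the native enzyme is deleted and replaced by arabinose-inducible Mtb Asd, DapB, CysH or TrpD, each grown in its selective medium. Strains were screened against the Prestwick library at 0.1 mM and 1% DMSO in 384-well format at low and high arabinose induction. Growth is read as OD600 after 10 h in triplicate.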

For experiment [4], the system named is E. coli TESEC Mtb DapB. The note with it: compound 0.1 mM. The procedure:
as §2

Experiment [5] concerns E. coli TESEC Alr+ wild-type control. As to conditions: compound 0.1 mM; raw OD600 reference: median of DMSO wells 0.49, cell-free background 0.052. As for the experimental part:
(§3)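 TESEC Mtb Alr E. coli (ΔaraC ΔtolC ΔentC Δalr ΔdadX, arabinose-inducible Mtb Alr) or the Alr+ wild-type control strain, grown in defined M9-fructose medium without D-alanine in 96-well plates with Prestwick library compounds at 0.1 mM and 1% DMSO. Low Alr induction is 0.1 µM arabinose and high induction is 10 mM arabinose.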

Experiment [6] relates to E. coli TESEC Mtb Alr. The note with it: compound 0.1 mM. The procedure: as §3
The source holds these as a separate data set.

The mark [7] stands for this setting: arabinose 1000 nM, raw OD600 reference: median of DMSO wells 0.294, cell-free background 0.041.
Setting [8] is: arabinose 10000 nM, raw OD600 reference: median of DMSO wells 0.264, cell-free background 0.041.
Setting [9] is: arabinose 100000 nM, raw OD600 reference: median of DMSO wells 0.201, cell-free background 0.041.
[10] abbreviates: arabinose 1000000 nM, raw OD600 reference: median of DMSO wells 0.193, cell-free background 0.041.
Setting [11] is: arabinose 10000000 nM, raw OD600 reference: median of DMSO wells 0.146, cell-free background 0.041.
Where [12] appears, read: arabinose induction (level): High, raw OD600 reference: median of DMSO wells 0.331, cell-free background 0.041.
Setting [13] is: arabinose induction (level): Low, raw OD600 reference: median of DMSO wells 0.417, cell-free background 0.041.
[14] abbreviates: arabinose induction (level): High, raw OD600 reference: median of DMSO wells […], cell-free background 0.041.
Setting [15] is: arabinose induction (level): Low, raw OD600 reference: median of DMSO wells 0.227, cell-free background 0.041.
[16] abbreviates: arabinose 100 nM, raw OD600 reference: median of DMSO wells 0.413, cell-free background 0.052.
[17] abbreviates: arabinose 10000000 nM, raw OD600 reference: median of DMSO wells […], cell-free background 0.052.

Turning to `Cc1cc(C(C)(C)CC(C)(C)C)ccc1OCCOCC[N+](C)(C)Cc1ccccc1` [Methyl benzethonium chloride], the growth in experiment [1] was 0.0446 ± 0.0012; in experiment [2] (setting [7]) it was 0.0483 ± 0.0025; in experiment [2] (setting [8]), 0.0504 ± 0.002; in experiment [2] (setting [9]), 0.0489 ± 0.00059; in experiment [2] (setting [10]), 0.04487 ± 0.00031; in experiment [2] (setting [11]), 0.04963 ± 0.00035. For the same compound, the growth in experiment [3] (setting [12]) worked out at 0.0532 ± 0.001; in experiment [3] (setting [13]) it was 0.0608 ± 0.0092; in experiment [4] (setting [14]), 0.0545 ± 0.0014; in experiment [4] (setting [15]), 0.0542 ± 0.00078; in experiment [5], 0.0474 ± 0.00066; in experiment [6] (setting [16]), 0.0556 ± 0.0023. This compound displayed a growth in experiment [6] (setting [17]) of 0.0529 ± 0.0018.
Regarding `CC1(C)O[C@@H]2C[C@H]3[C@@H]4CCC5=CC(=O)CC[C@]5(C)[C@@]4(F)[C@@H](O)C[C@]3(C)[C@]2(C(=O)CCl)O1` [Halcinonide], the growth worked out at 0.215 ± 0.022 in experiment [1]; 0.283 ± 0.011 in experiment [2] (setting [7]); 0.2593 ± 0.0019 in experiment [2] (setting [8]); 0.181 ± 0.027 in experiment [2] (setting [9]); 0.123 ± 0.0028 in experiment [2] (setting [10]); 0.152 ± 0.014 in experiment [2] (setting [11]). Further, the growth worked out at 0.258 ± 0.052 in experiment [3] (setting [12]); 0.36 ± 0.049 in experiment [3] (setting [13]); 0.188 ± 0.003 in experiment [4] (setting [14]); 0.22 ± 0.0073 in experiment [4] (setting [15]); 0.442 ± 0.032 in experiment [5]; 0.413 ± 0.021 in experiment [6] (setting [16]). Moreover, the growth in experiment [6] (setting [17]) came out at 0.256 ± 0.019.
For `NC1CCN(c2c(F)cc3c(=O)c(C(=O)O)cn(C4CC4)c3c2Cl)C1` (configuration not stated) [Clinafloxacin], the growth is 0.0416 ± 0.0001 in experiment [1]; 0.0399 ± 0.00042 in experiment [2] (setting [7]); 0.0399 ± 0.00047 in experiment [2] (setting [8]); 0.0418 ± 0.0019 in experiment [2] (setting [9]); 0.03957 ± 5.8e-05 in experiment [2] (setting [10]); 0.04037 ± 0.00015 in experiment [2] (setting [11]). For the same compound, the growth amounted to 0.0476 ± 0.0014 in experiment [3] (setting [12]); 0.0476 ± 0.0014 in experiment [3] (setting [13]); 0.0489 ± 0.0013 in experiment [4] (setting [14]); 0.0481 ± 0.00067 in experiment [4] (setting [15]); 0.05277 ± 0.00038 in experiment [5]; 0.05347 ± 0.0004 in experiment [6] (setting [16]). The compound also yielded a growth in experiment [6] (setting [17]) of 0.0504 ± 0.00086.
As for `c1ccc2[nH]c(-c3cscn3)nc2c1` [Tiabendazole], the growth in experiment [1] is 0.222 ± 0.014; in experiment [2] (setting [7]), 0.275 ± 0.0031; in experiment [2] (setting [8]), 0.253 ± 0.011; in experiment [2] (setting [9]), 0.203 ± 0.021; in experiment [2] (setting [10]) it was 0.188 ± 0.0046; in experiment [2] (setting [11]), 0.15 ± 0.011. Besides, the growth in experiment [3] (setting [12]) came to 0.278 ± 0.085; in experiment [3] (setting [13]), 0.326 ± 0.1; in experiment [4] (setting [14]), 0.186 ± 0.003; in experiment [4] (setting [15]), 0.192 ± 0.023; in experiment [5], 0.572 ± 0.075; in experiment [6] (setting [16]) it was 0.408 ± 0.011. In addition, in experiment [6] (setting [17]), the growth was found to be 0.316 ± 0.015.
